Experimental data reported in PubChem BioAssay (NCATS).
Results filed as inconclusive are left out. The source made the active and inactive calls. Unless noted, calls follow the shape of the dose curve; as a rule, active = well fitted cell-killing curve with a large enough effect; inconclusive = small, poorly fitted or top-dose-only effect; inactive = flat fitted curve, though single readings scatter.

How the values were obtained:
[1] = Cell Viability - LYMP2-025 (AID 976); also: series mostly up to about 92 µM
Outline: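 CellTiter-Glo luminescence (cellular ATP) after 24 h compound exposure at 37 C; LYMP2-025 human lymphoblastoid cells, 2500/well, complete medium. Tetraoctylammonium bromide positive control. AC50 by Hill equation fit of qHTS concentration-response.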

[2] = Cell Viability - LYMP2-002 (AID 977); also: series mostly up to about 92 µM
Outline: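 Human lymphoblastoid cells, 2500/well, complete medium; 5 h 37 C settle; compound 24 h 37 C; CellTiter-Glo, 30 min RT; luminescence. Decrease in ATP = cytotoxicity; AC50 via Hill equation.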

[3] = Cell Viability - LYMP2-006 (AID 978);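 also: series mostly up to about 92 µM; cells exposed to compound for 24 hours; nearly all actives have a fitted effect of over 60% in size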
Outline: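 Concentration-dependent loss of intracellular ATP in a human lymphoblastoid line after 24 hr treatment at 37 C was measured by CellTiter-Glo luminescence, with AC50 values obtained from standard Hill-equation modelling.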

[4] = Cell Viability - LYMP2-007 (AID 979);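 also: cells exposed to compound for 24 h before reading; nearly all actives have a fitted effect of over 60% in size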
Outline: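 qHTS cytotoxicity: 2500 cells/well, 5 hr 37 C settle, compound 24 hr 37 C, CellTiter-Glo 30 min RT, luminescence. Decrease in ATP = toxicity. AC50 by standard Hill equation; tetraoctylammonium bromide positive control.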

[5] = Cell Viability - LYMP2-008 (AID 980); also: nearly all actives have a fitted effect of over 60% in size
Outline: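 Luminescent ATP read-out (CellTiter-Glo, 30 min RT) after 24 hr compound exposure at 37 C of human lymphoblastoid cells in complete medium. Decrease in ATP taken as cytotoxicity; AC50 derived by standard Hill fit of qHTS concentration-response data.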

[6] = Cell Viability - LYMP2-010 (AID 981);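 also: cells exposed to compound for 24 hours at 37 °C; nearly all actives have a fitted effect of over 55% in size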
Outline: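 qHTS cytotoxicity, 1536-well: 2500 cells/well, 5 hr settle, 24 hr compound at 37 C, CellTiter-Glo 30 min RT, luminescence read. Decrease in ATP = toxicity; AC50 via standard Hill equation. Positive control tetraoctylammonium bromide.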

[7] = Cell Viability - LYMP2-012 (AID 982);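 also: cellular ATP by luciferase luminescence where a drop means cytotoxicity; cells exposed to compound for one day before reading; nearly all actives have a fitted effect of over 55% in size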
[8] = Cell Viability - LYMP2-014 (AID 983); also: series mostly up to about 92 µM; nearly all actives have a fitted effect of over 50% in size
Outline: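 2500 cells/well, 5 hr 37 C; cpd 24 hr 37 C, complete medium; CellTiter-Glo 30 min RT, luminescence; ATP loss = toxicity; AC50 via Hill eqn; tetraoctylammonium bromide positive control.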

[9] = Cell Viability - LYMP2-016 (AID 984);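 also: cells exposed to compound for 24 hours at 37 °C; nearly all actives have a fitted effect of over 55% in size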
Outline: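 Acute toxicity in a Coriell human lymphoblastoid line is scored as loss of intracellular ATP over 24 h of treatment in complete medium. CellTiter-Glo signal is fitted across concentrations with the Hill equation to give AC50.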

[10] = Cell Viability - LYMP2-018 (AID 985); also: nearly all actives have a fitted effect of over 50% in size
Outline: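 2500 cells/well; 5 hr 37 C; cmpd 24 hr 37 C, complete medium; CellTiter-Glo 30 min RT; luminescence. Tetraoctylammonium bromide positive control. AC50 via Hill fit.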

[11] = Cell Viability - LYMP2-020 (AID 986); also: series mostly up to about 92 µM; nearly all actives have a fitted effect of over 55% in size
Outline: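 qHTS, 2500 cells/well; 5 hr then 24 hr compound exposure, 37 C; CellTiter-Glo luminescence after 30 min RT; ATP decrease taken as cytotoxicity; AC50 via Hill equation; tetraoctylammonium bromide positive control.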

[12] = Cell Viability - LYMP2-022 (AID 987); also: nearly all actives have a fitted effect of over 55% in size
Outline: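 Luminescent ATP read-out (CellTiter-Glo, 30 min, RT) after 24 hr, 37 C compound exposure of 2500 human lymphoblastoid cells/well in complete medium. Cytotoxicity taken as concentration-dependent ATP loss; AC50 from standard Hill equation.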

[13] = Cell Viability - LYMP2-024 (AID 988); also: nearly all actives have a fitted effect of over 60% in size
Outline: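 ATP-based luminescence (CellTiter-Glo, 30 min RT) after 24 h compound exposure at 37 C of 2500 lymphoblastoid cells/well; decrease in ATP taken as cytotoxicity. qHTS concentration-response fitted to standard Hill equation for AC50.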

[14] = Cell Viability - LYMP2-026 (AID 989); also: nearly all actives have a fitted effect of over 50% in size
Outline: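 qHTS cytotoxicity: 2500 cells/well, 5 hr 37 C, compound 24 hr 37 C, CellTiter-Glo 30 min RT, luminescence. Tetraoctylammonium bromide positive control. AC50 via standard Hill fit.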

[15] = Cell Viability - LYMP1-002 - Assay at 24 hr (AID 993)
Outline: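 CellTiter-Glo luminescence (intracellular ATP) after 24 h compound exposure, 37 C, in LYMP1-002 human lymphoblastoid cells; decreased ATP taken as cytotoxicity. AC50 from standard Hill fit of concentration-response curves.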

[16] = Cell Viability - LYMP1-002 - Assay at 40 hr (AID 994); also: nearly all actives have a fitted effect of over 60% in size
Outline: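 qHTS cytotoxicity; 2500 cells/well, 5 hr 37 C settle, compound 40 hr 37 C. CellTiter-Glo, 30 min RT, luminescence (ATP). Concentration-response, Hill fit → AC50. Pos. ctrl tetraoctylammonium bromide.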

[17] = qHTS Assay for Identification of Small Molecule Inducers of Hypoxia Response (AID 2120; active = well fitted curve in the direction sought with a large enough effect in the signal ratio, with a control signal flat, not every such curve was filed as active; the % refers to the signal ratio)
Outline: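 Read-out: CCF4 FRET emission ratio 460nm/530nm (excitation 405nm), converted to %Activity, with AC50 fitted across a compound titration. ME-180 cells carried an HRE-driven beta-lactamase reporter; compound exposure 17 h, 37 degrees C.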

[18] = molecular target: Estrogen receptor (Homo sapiens) (UniProt P03372); assay: qHTS assay for small molecule antagonists of estrogen receptor alpha signaling (AID 588513; active = well fitted curve in the direction sought with a large enough effect in the signal ratio, with a control signal flat, not every such curve was filed as active; the % refers to the signal ratio)
Outline: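 Cells were plated at 5000/well and incubated 4 h at 37 C. Compounds were added as 1:2 dilution series, duplicates. 17-beta-estradiol (0.5nM final) was added for 18 h before CCF4 detection.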

[19] = molecular target: Estrogen receptor (Homo sapiens) (UniProt P03372); assay: qHTS assay for small molecule agonists of estrogen receptor alpha signaling (AID 588514; calls by dose curve; also: nearly all actives have a fitted effect of over 70% in size)
Outline: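 Read-out: CCF4 fluorescence from a beta-lactamase reporter in ER-alpha-UAS-bla HEK 293 cells after 18 hrs of compound exposure at 37 C. Normalized to 20 nM 17-beta-estradiol (100%) and DMSO (0%).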

Measured: Potency

Sequence of Estrogen receptor (Homo sapiens) (P03372 whole entry, looked up): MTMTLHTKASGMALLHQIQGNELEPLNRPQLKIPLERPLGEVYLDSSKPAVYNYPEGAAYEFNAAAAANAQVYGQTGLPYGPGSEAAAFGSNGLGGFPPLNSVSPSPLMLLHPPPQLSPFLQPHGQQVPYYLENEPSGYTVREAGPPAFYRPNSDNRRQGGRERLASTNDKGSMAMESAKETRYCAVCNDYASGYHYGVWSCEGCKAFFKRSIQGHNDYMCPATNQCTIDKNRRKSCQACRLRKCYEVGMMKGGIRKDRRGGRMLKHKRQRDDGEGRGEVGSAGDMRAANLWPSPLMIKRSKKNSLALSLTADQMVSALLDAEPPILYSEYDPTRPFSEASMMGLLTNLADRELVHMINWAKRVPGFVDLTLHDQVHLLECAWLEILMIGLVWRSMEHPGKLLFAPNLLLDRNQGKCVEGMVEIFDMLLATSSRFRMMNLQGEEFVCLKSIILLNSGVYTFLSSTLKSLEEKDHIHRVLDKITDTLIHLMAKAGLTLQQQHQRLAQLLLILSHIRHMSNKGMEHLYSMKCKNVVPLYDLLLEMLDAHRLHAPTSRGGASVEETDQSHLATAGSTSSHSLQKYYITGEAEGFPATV

CC(=O)OC(C)C
inactive: [1] | [2] | [3] | [4] | [5] | [6] | [7] | [8] | [9] | [10] | [11] | [12] | [13] | [14] | [15] | [16] | [17] | [18] | [19]

Cc1ccc(C(C)(C)C)cc1
inactive: [1] | [2] | [3] | [4] | [5] | [6] | [7] | [8] | [10] | [11] | [13] | [14] | [16] | [17] | [18] | [19]

C=C(C)C(=O)OCCCCCC
inactive: [1] | [2] | [3] | [4] | [5] | [6] | [7] | [8] | [9] | [10] | [11] | [13] | [14] | [15] | [16] | [17] | [18] | [19]

CCCCCCO
inactive: [1] | [2] | [3] | [4] | [5] | [6] | [7] | [8] | [9] | [10] | [11] | [13] | [14] | [15] | [16] | [17] | [18] | [19]

Nc1cc(Cl)c([N+](=O)[O-])cc1O
inactive: [1] | [2] | [3] | [4] | [5] | [6] | [7] | [8] | [11] | [13] | [14] | [15] | [16] | [17] | [18] | [19]

COc1ccc(N)c(C)c1
inactive: [1] | [2] | [3] | [4] | [5] | [6] | [7] | [8] | [9] | [10] | [11] | [12] | [13] | [14] | [16] | [17] | [18] | [19]

CC(N)CN (stereo not given)
inactive: [1] | [2] | [3] | [4] | [5] | [6] | [7] | [8] | [9] | [10] | [11] | [12] | [13] | [14] | [15] | [16] | [17] | [18] | [19]

COc1ccc(OC)cc1
inactive: [1] | [2] | [3] | [4] | [5] | [6] | [7] | [8] | [9] | [10] | [11] | [12] | [13] | [14] | [16] | [17] | [18] | [19]

C/C=C(/C)C#N
inactive: [1] | [2] | [3] | [4] | [5] | [6] | [7] | [9] | [10] | [11] | [12] | [13] | [14] | [15] | [16] | [17] | [18] | [19]
